In article PMC5540273 (PLoS ONE, 2017):

Tests used:
Settings in all cases: concentration: 1 μM, replicates: in singlicate; n = 1
RIPK1 = test system: RIPK1
RIPK2 = test system: RIPK2
RIPK4 = test system: RIPK4
RIPK5 = test system: RIPK5
ROCK1 = test system: ROCK1
ROCK2 = test system: ROCK2
ROS1 = test system: ROS1
[1] = test system: RPS6KA4(Kin.Dom.1-N-terminal)
[2] = test system: RPS6KA4(Kin.Dom.2-C-terminal)
[3] = test system: RPS6KA5(Kin.Dom.1-N-terminal)
[4] = test system: RPS6KA5(Kin.Dom.2-C-terminal)
[5] = test system: T1, RSK1(Kin.Dom.1-N-terminal)
T1 construct: gene RPS6KA1

[6] = test system: T2, RSK1(Kin.Dom.2-C-terminal)
T2 construct: gene RPS6KA1

[7] = test system: T3, RSK2(Kin.Dom.1-N-terminal)
T3 construct: gene RPS6KA3

[8] = test system: T4, RSK2(Kin.Dom.2-C-terminal)
T4 construct: gene RPS6KA3

[9] = test system: T5, RSK3(Kin.Dom.1-N-terminal)
T5 construct: gene RPS6KA2

[10] = test system: T6, RSK3(Kin.Dom.2-C-terminal)
T6 construct: gene RPS6KA2

[11] = test system: T7, RSK4(Kin.Dom.1-N-terminal)
T7 construct: gene RPS6KA6

[12] = test system: T8, RSK4(Kin.Dom.2-C-terminal)
T8 construct: gene RPS6KA6

S6K1 = test system: S6K1
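Also: KINOMEscan kinase panel screen.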

Row | SMILES | %Inh (RIPK1) [%] | %Inh (RIPK2) [%] | %Inh (RIPK4) [%] | %Inh (RIPK5) [%] | %Inh (ROCK1) [%] | %Inh (ROCK2) [%] | %Inh (ROS1) [%] | %Inh [1] [%] | %Inh [2] [%] | %Inh [3] [%] | %Inh [4] [%] | %Inh [5] [%] | %Inh [6] [%] | %Inh [7] [%] | %Inh [8] [%] | %Inh [9] [%] | %Inh [10] [%] | %Inh [11] [%] | %Inh [12] [%] | %Inh (S6K1) [%]
1 | O=C(NCCCN1CCCC1=O)c1cnc(NCc2cc(Cl)ccc2Cl)nc1NC1CCNCC1 | 0 | 0 | 0 | 0 | 0 | 0 | 0 | 15 | 0 | 0 | 0 | 100 | 5 | 0 | 0 | 39 | 8 | 0 | 17 | 26
2 | Fc1cccc(COc2ccc(Nc3ncnc4nn5ccccc5c34)cc2Cl)c1 [GW689066] | 0 | 0 | 0 | 0 | 40 | 33 | 1 | 17 | 0 | 0 | 0 | 4 | 0 | 0 | 0 | 0 | 0 | 0 | 0 | 0
3 | Fc1cccc(COc2ccc(Nc3ncnc4cc[nH]c34)cc2Cl)c1 | 13 | 25 | 16 | 33 | 0 | 0 | 35 | 9 | 11 | 2 | 0 | 12 | 23 | 15 | 0 | 8 | 26 | 20 | 29 | 21
4 | COC(=O)c1cccc(NC(=O)NCCNc2ccnc(Nc3ccc(F)cc3)n2)c1 [GSK1379883] | 22 | 0 | 2 | 0 | 25 | 5 | 17 | 23 | 0 | 22 | 4 | 30 | 0 | 0 | 0 | 0 | 0 | 0 | 11 | 0
5 | Cc1cc(N2CCC(NS(=O)(=O)c3ccc(F)cc3)CC2)nc(Nc2cccc(C#N)c2)n1.O=C(O)C(F)(F)F [GSK1653537] | 57 | 0 | 4 | 0 | 0 | 0 | 7 | 0 | 0 | 28 | 0 | 7 | 0 | 3 | 20 | 18 | 0 | 62 | 10 | 0
6 | COc1ccc(-c2oc3ncnc(N)c3c2-c2ccc(OC)cc2)cc1 [SB-589132] | 2 | 28 | 1 | 0 | 41 | 0 | 0 | 0 | 0 | 0 | 0 | 29 | 30 | 9 | 30 | 5 | 0 | 0 | 69 | 16
7 | Cc1ccc(NC(=O)c2cccc(C#N)c2)cc1-c1ccc(C(=O)Nc2ccncc2)cc1 [GSK1398463] | 2 | 3 | 38 | 8 | 22 | 0 | 0 | 9 | 0 | 26 | 1 | 24 | 0 | 0 | 6 | 9 | 0 | 0 | 1 | 11
8 | CC(C)N1CCC(n2cnc(-c3ccc(F)cc3)c2-c2ccnc(N)n2)CC1 [SB-223132] | 4 | 48 | 0 | 0 | 1 | 0 | 0 | 14 | 0 | 7 | 0 | 0 | 56 | 3 | 29 | 12 | 4 | 0 | 66 | 0
9 | Cc1cccc(-c2nc(Nc3ccc4[nH]nnc4c3)c3ccccc3n2)n1 [GW867587] | 0 | 0 | 0 | 0 | 49 | 0 | 0 | 0 | 0 | 0 | 0 | 0 | 16 | 12 | 0 | 0 | 12 | 0 | 0 | 0
10 | Cn1ccc2ncnc(Nc3ccc(Oc4cccc(Cl)c4)c(Cl)c3)c21 | 0 | 47 | 0 | 40 | 3 | 0 | 0 | 0 | 1 | 19 | 11 | 13 | 0 | 20 | 0 | 19 | 10 | 29 | 14 | 0
11 | Nc1nc(-c2cccnc2)c(-c2ccnc3ccccc23)s1 [GW684083] | 0 | 10 | 0 | 2 | 44 | 32 | 25 | 0 | 0 | 26 | 0 | 11 | 22 | 3 | 27 | 8 | 0 | 0 | 79 | 18
12 | Cn1ccc2ncnc(Oc3ccc(NC(=O)Nc4cccnc4)c(Cl)c3)c21 | 0 | 3 | 0 | 19 | 1 | 0 | 0 | 0 | 0 | 17 | 13 | 0 | 41 | 1 | 0 | 0 | 17 | 0 | 3 | 0
13 | COc1cc2ncnc(Nc3ccc(OCc4ccccc4Br)c(Cl)c3)c2cc1OC.Cl [GI261590] | 0 | 86 | 7 | 0 | 16 | 27 | 4 | 9 | 0 | 0 | 0 | 32 | 0 | 0 | 3 | 100 | 0 | 0 | 0 | 11
14 | C[C@@H]1CCN(C(=O)CO)C[C@@H]1N(C)c1ncnc2[nH]ccc12 | 0 | 0 | 0 | 12 | 16 | 23 | 0 | 88 | 0 | 0 | 13 | 0 | 4 | 0 | 0 | 0 | 23 | 0 | 30 | 1
15 | CCc1nc(-c2cccc(N(C)S(=O)(=O)c3ccccc3)c2)c(-c2ccnc(Nc3ccc(N4CCN(C(C)=O)CC4)nc3)n2)s1 [GSK1645895] | 0 | 90 | 18 | 10 | 0 | 0 | 0 | 0 | 0 | 0 | 2 | 26 | 24 | 0 | 1 | 8 | 23 | 0 | 20 | 7
16 | Cl.c1ccc(Cn2ncc3cc(Nc4ncnc5ccccc45)ccc32)cc1 [GW273749] | 7 | 74 | 8 | 6 | 12 | 21 | 10 | 3 | 0 | 8 | 5 | 11 | 3 | 0 | 0 | 0 | 0 | 0 | 17 | 4
17 | O=C(Nc1ccccc1)Nc1ccc(Oc2ccc3nccn3n2)cc1 | 11 | 88 | 0 | 0 | 0 | 0 | 0 | 50 | 0 | 0 | 19 | 5 | 0 | 0 | 0 | 6 | 0 | 0 | 0 | 0
18 | CC(C)(C)c1ccc(-n2cnc3c(N)ncnc32)cc1 [SKF-97263] | 1 | 0 | 16 | 14 | 0 | 0 | 15 | 0 | 2 | 19 | 0 | 0 | 16 | 0 | 28 | 8 | 0 | 15 | 0 | 10
19 | CN1CCC(n2cnc(-c3ccc(F)cc3)c2-c2ccnc(NC3CCNCC3)n2)CC1 [SB-229482] | 0 | 0 | 45 | 7 | 35 | 25 | 0 | 14 | 0 | 1 | 0 | 17 | 23 | 9 | 43 | 18 | 30 | 0 | 51 | 25
20 | Clc1ccc(-c2cc(-c3c[nH]nc3-c3ccccn3)ccn2)cc1 [GW681251] | 0 | 37 | 0 | 0 | 0 | 12 | 0 | 2 | 0 | 6 | 0 | 6 | 13 | 0 | 21 | 0 | 0 | 0 | 44 | 0
21 | N#Cc1ccc(Oc2ccc(Nc3ncnc4cc[nH]c34)cc2Cl)cc1 | 2 | 26 | 0 | 6 | 2 | 0 | 0 | 0 | 8 | 20 | 0 | 20 | 17 | 19 | 0 | 9 | 23 | 16 | 32 | 10
